The whole screen tested about 310,000 compounds, of which about 14,000 (4.5%) showed an effect of 50% or more. The effect is printed as a negative number. This excerpt belongs to a sample that is enriched for strong results.
Molecular target: human ether-à-go-go-related gene (hERG) potassium channel (human, UniProt Q12809)
Test: primary screen, population patch clamp on CHO cells stably expressing hERG; higher = less effect of the substance
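Also: peak tail current of the secondary pulse compared with the same well before compound.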

human ether-à-go-go-related gene (hERG) potassium channel, sequence (Q12809 whole entry, looked up): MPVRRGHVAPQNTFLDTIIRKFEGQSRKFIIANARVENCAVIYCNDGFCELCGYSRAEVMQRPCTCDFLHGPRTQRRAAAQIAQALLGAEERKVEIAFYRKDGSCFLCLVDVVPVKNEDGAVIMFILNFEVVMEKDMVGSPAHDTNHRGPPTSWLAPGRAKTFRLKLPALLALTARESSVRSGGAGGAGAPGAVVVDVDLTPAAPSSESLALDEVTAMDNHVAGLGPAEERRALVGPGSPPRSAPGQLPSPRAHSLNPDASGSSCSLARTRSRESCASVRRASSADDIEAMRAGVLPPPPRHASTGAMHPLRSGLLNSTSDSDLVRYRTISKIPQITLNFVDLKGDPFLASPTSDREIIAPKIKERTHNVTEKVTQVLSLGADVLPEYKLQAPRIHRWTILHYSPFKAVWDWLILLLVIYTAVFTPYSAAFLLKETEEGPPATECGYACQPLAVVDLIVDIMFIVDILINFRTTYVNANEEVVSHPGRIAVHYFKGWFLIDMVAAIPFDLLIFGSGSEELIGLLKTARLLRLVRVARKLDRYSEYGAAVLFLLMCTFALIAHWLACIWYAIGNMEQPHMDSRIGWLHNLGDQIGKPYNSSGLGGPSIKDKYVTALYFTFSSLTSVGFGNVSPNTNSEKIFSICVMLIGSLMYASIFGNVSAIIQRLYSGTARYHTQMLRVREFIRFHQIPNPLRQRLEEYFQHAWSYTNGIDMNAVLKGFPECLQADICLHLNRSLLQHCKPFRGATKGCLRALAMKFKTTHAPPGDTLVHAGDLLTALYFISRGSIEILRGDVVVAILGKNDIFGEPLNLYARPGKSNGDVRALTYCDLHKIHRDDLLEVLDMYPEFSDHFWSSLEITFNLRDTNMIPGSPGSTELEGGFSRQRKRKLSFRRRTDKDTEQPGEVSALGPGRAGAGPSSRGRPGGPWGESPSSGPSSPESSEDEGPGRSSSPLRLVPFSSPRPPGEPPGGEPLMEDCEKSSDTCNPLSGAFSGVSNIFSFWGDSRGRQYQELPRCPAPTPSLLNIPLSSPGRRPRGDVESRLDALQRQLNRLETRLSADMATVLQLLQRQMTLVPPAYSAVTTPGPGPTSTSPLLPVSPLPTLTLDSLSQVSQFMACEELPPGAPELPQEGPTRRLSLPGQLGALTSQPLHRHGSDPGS

| Compound | hERG current change (%, negative = inhibition) at 10uM [%] |
| --- | --- |
| Cl.O=C(c1ccc(Cl)c(S(=O)(=O)N2CCCC2)c1)N1CCN(c2ccc(F)cc2)CC1 | -58.5 |
| CCOc1ccccc1CNC(=O)C1CCCN(c2nnc(C)c3c(C)n(-c4ccccc4)nc23)C1 (stereo not shown) | 4.08 |
| CCN1CCN(c2cc(C)c3cc(NC(=O)Cc4ccc(OC)c(OC)c4)ccc3n2)CC1 | -10.5 |
| COc1cc(/C=C2\SC(=S)N(CCC(=O)Nc3ccc(O)cc3)C2=O)cc(OC)c1OC | 11.9 |
| O=C(CSc1nc2ccccc2s1)NCC1CCCO1 (stereo not shown) | 7.82 |
| COc1ccc(CN2CCN(C(=O)c3ccco3)CC2)cc1OCc1ccccc1 | -51.2 |
| Cc1ccccc1N1CCN(S(=O)(=O)c2ccc3ccccc3c2)CC1 | 9.64 |
| COc1ccc(-c2cc(C)no2)cc1S(=O)(=O)N1CCCCC1 | 2.3 |
| COC(=O)c1cc(COC(=O)c2cccnc2SC)oc1C | -5.24 |
| CCn1c(SCC(=O)Nc2ccc(C(=O)OC)cc2)nnc1-c1cccs1 | -10.7 |
| COc1ccc(C(=O)NC(=S)SCC(=O)O)cc1 | 21.8 |
| O=C(c1cc(F)ccc1F)N1CCC(N2CCC(C(=O)N3CCCC3)CC2)CC1 | 6.92 |
| COc1ccc(NC(C)=O)c(C)c1 | 18.2 |
| CCCNC(=O)CS(=O)(=O)Cc1nc(-c2ccccc2C)oc1C | 3.88 |
| CCOc1ccc(NC(=O)CN2CCN(CC(=O)Nc3ccc(OC)cc3OC)CC2)cc1 | -74.2 |
| COc1ccc2c(c1)c(C(=O)N/N=C/c1ccc(OC)c(OC)c1)c(C)n2C | -39.2 |
| COc1ccc(C(CC(=O)N2CCN(c3ccccc3)CC2)c2c(OC)cc(OC)c3ccc(=O)oc23)cc1 (stereo not shown) | 1.88 |
| COc1ccc(NC(=O)CN2CCN(CC(=O)Nc3ccc4c(c3)OCO4)CC2)cc1 | -78.1 |
| COc1ccc(/C(N)=N/OC(=O)CCCc2ccccc2)cc1 | -11.3 |
| O=C(O)c1cccc(-n2c(-c3cnccn3)n[nH]c2=S)c1 | 20.4 |
| Cc1ccccc1NC(=O)Cn1c(CCC(=O)O)ccc1-c1cccs1 | 15.4 |

| Compound | hERG current change (%, negative = inhibition) at 10uM [%] |
| --- | --- |
| NS(=O)(=O)c1ccc(CCNC(=O)CN2C(=O)c3ccccc3S2(=O)=O)cc1 | 1.3 |
| Cc1nc2ccc(Cl)cc2c(-c2ccccc2)c1C(=O)N(C)C.Cl | -5.56 |
| CCN(C(=O)c1ccnn1C)c1ccccc1 | 4.75 |
| CC1CCCCN1CCNC(=O)C1CC(=O)N(c2ccc(F)c(Cl)c2)C1 (stereo not shown) | -56.9 |
| COc1ccc(-c2oc3ccc(-c4cc(OC)c(OC)c(OC)c4)cc3c2-c2ccc(OC)cc2)cc1 | 13.6 |
| CCOC(=O)c1c(NC(=O)CSc2nnc(-c3cccnc3)o2)sc(C(C)=O)c1C | -46.1 |
| C=CCc1c(C)nc(SC)nc1Nc1ccc(C)cc1 | -14.3 |
| CC(=O)Oc1ccc(/C(C)=N/N2CCN(Cc3ccc(C)cc3)CC2)cc1 | -73.2 |
| CCOC(=O)c1sc(NC(=O)CSc2nnc(-c3ccc(OC)cc3)n2CCOC)nc1C | -27.3 |
| COc1ccccc1/C=C1\SC(=S)N(CCC(=O)N2CCCCC2CCO)C1=O (stereo not shown) | 16.7 |
| O=C(CNC(=O)c1ccc(Br)o1)NNC(=O)c1ccc(Br)cc1 | -35.6 |
| COc1cccc(CC(=O)NC2CCCN(Cc3ccccc3F)C2)c1 (stereo not shown) | -5.72 |
| COc1ccccc1Oc1cc(F)nc(N)n1 | 5.82 |
| Cc1nc(Cc2nnc(SCC(=O)N(C)c3ccccc3)o2)cs1 | 15.9 |
| COc1cccc(C(=O)C2CCCN(Cc3cccc(C)n3)C2)c1 (stereo not shown) | -53.4 |
| O=C1C2C3C=CC(C3)C2C(=O)N1c1cccc2ccccc12 (stereo not shown) | 18.7 |
| O=C(c1ccccc1)c1n[nH]c(-c2ccccc2)cc1=O | 30.9 |
| CCN(CC)S(=O)(=O)c1ccc2c(c1)c(=O)c(C(=O)NCCN(C)CCc1ccccc1)cn2C | -67.1 |
| COc1cccc(CN2CCN(Cc3[nH]c4ccccc4c3C)CC2CCO)c1 (stereo not shown) | -60.5 |
| CCOc1cc(C=C2C(=O)NC(=O)NC2=O)ccc1OCC(=O)N1CCOCC1 | 7.28 |
| Cc1cc(NC(=O)CSc2nc3c(C)c(C)ccc3cc2C)no1 | -44.6 |

| Compound | hERG current change (%, negative = inhibition) at 10uM [%] |
| --- | --- |
| O=C(O)c1ccc(N2C(=O)CC(SC(=NCc3ccc4c(c3)OCO4)Nc3ccccc3)C2=O)cc1 (stereo not shown) | 13.9 |
| COc1ccc(/C=C2/CCc3ccccc3C2=O)cc1CN1CCOCC1 | -59.6 |
| Cc1cc(NC(=O)c2ccc(Br)o2)ccc1NC(=O)c1ccco1 | -58.2 |
| CCn1ncc(S(=O)(=O)Nc2cccnc2)c1C | 5.02 |
| CC#C[C@@H](CC)c1ccc2ccn(C)c2c1 | -4.51 |
| COc1cccc(C(=O)C2CCCN(C/C=C/c3ccccc3OC)C2)c1 (stereo not shown) | -68.4 |
| Cc1ccc(C(=O)N/C(=C\c2ccccc2)C(=O)OCc2ccccc2)cc1 | -50.7 |
| CC1CCCC(NC(=O)COC(=O)c2ccc3ncsc3c2)C1C (stereo not shown) | -3.48 |
| O=C(NCc1ccccc1)c1onc(CSc2ccccc2)c1C(=O)NCC1CC1 | -33.4 |
| O=C(OCC(=O)N1CCN(c2ccccc2)CC1)c1ccccc1[N+](=O)[O-] | -28.8 |
| COc1ccc(C(=O)OCC(=O)NCCN2C(=O)CSC2=O)cc1 | -1.03 |
| O=C(NCCNS(=O)(=O)c1ccccc1)c1ccc([N+](=O)[O-])cc1 | -12 |
| OC(COCc1ccccc1)CN1CCN(c2ccccc2)CC1 (stereo not shown) | -45.2 |
| CC(C)c1ccc(NC(=O)c2cccc(NC3=NC4CS(=O)(=O)CC4S3)c2)cc1 (stereo not shown) | -11.1 |
| Cc1ccc2[nH]c(=O)c(CN(CCc3ccccc3)Cc3nnnn3CC3CCCO3)cc2c1 (stereo not shown) | -16 |
| CCN1CCN(C(=O)c2ccc(CNS(=O)(=O)c3cccc(OC)c3)cc2)CC1 | 40.7 |
| CN(C)CCCn1c2c(c(SCC(=O)Nc3ccc4c(c3)OCCO4)nc1=O)CCC2 | -12.2 |
| CC(NC(=O)c1cc(-c2ccccc2)nc2ccccc12)C1CCCO1 (stereo not shown) | -11 |
| CC(C)c1ccc(Oc2cccc(C(=O)/C(C#N)=C/N(C)C)c2)cc1 | -14.6 |
| Cc1ccc(Cn2ccc(NC(=O)c3cc(CC(C)C)on3)n2)cc1 | -8.08 |
| COc1ccc(-n2cc(-c3ccccc3)c3c(N4CCN(CCO)CC4)ncnc32)cc1 | -42 |

| Compound | hERG current change (%, negative = inhibition) at 10uM [%] |
| --- | --- |
| CCc1ccc(NC(=S)N(Cc2cccnc2)Cc2ccco2)cc1 | -17.2 |
| Cc1cc(N2CCOCC2)n2ncc(-c3ccccc3)c2n1 | -18.5 |
| CCOC(=S)N/C(=N\S(C)(=O)=O)c1ccccc1 | -2.92 |
| CC(=O)N1CCN(c2ccc(Nc3nc(C)nc4c3oc3ccccc34)cc2)CC1.Cl | -51.3 |
| Cc1cccc(C(=O)OCC(=O)c2c(N)n(CC(C)C)c(=O)n(C)c2=O)c1O | -15.2 |
| O=C(C1=C[C@H](c2ccc3c(c2)OCO3)C[C@H](OCCCCO)O1)N1CCN(Cc2ccc3c(c2)OCO3)CC1 | -69.1 |
| CC(NCc1ccc(OCc2ccc(Cl)cc2)cc1)C(O)c1ccccc1.Cl (stereo not shown) | -62.5 |
| CCOc1nc(NCCN2CCOCC2)nc(NC(C)C)n1 | -9.84 |
| Cc1cccc(C)c1NC(=S)N1CCCN(C)CC1 | 15.2 |
| Cc1cc([N+](=O)[O-])nn1CC(=O)N(C)C1CCCCC1 | -18.6 |
| Br.Cc1ccc(C(=O)Cn2c(=N)n(N)c3ccccc32)cc1 | -14.7 |
| CCc1cc2cc3c(cc2nc1SCC(=O)N1CCN(C(=O)c2ccco2)CC1)OCO3 | -28.7 |
| COc1cc(CN2CCc3ccc(NC(=O)CCc4ccccc4OC)cc3C2)ccc1O | -37.3 |
| CCOC(=O)NC(C(Cl)(Cl)Cl)S(=O)(=O)c1ccccc1 (stereo not shown) | -6.98 |
| COc1cc(=O)[nH]c(SCc2c(F)c(F)c(F)c(F)c2F)n1 | 0.443 |
| CCOC(=O)C1(CCCc2ccccc2)CCN(Cc2cnc(C)s2)CC1 | -73.1 |
| Cc1ccc2c(CN3CC(C)CC(C)C3)cc(=O)oc2c1 (stereo not shown) | -2.89 |
| CC(C)Cn1c(N)c(C(=O)COC(=O)c2ccc([N+](=O)[O-])o2)c(=O)n(C)c1=O | -69.5 |
| CCOCCn1c(SCc2ccc(C)cc2)nc2c1c(=O)[nH]c(=O)n2C | 14.5 |

From article PMC4336329 (PLoS ONE, 2015)
